Data published in PubChem BioAssay (NCI).
About 83,000 compounds went through this panel and 20% of them were active in at least one assay; those are over-represented in the sample as a whole.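 48-hour exposure, single concentration, 96-well plates; percent growth endpoint where 0 means no net growth. Active: below 10.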 Unmarked numbers belong to inactive results. Active and inactive are the calls of the source.

System: HCC-2998 colon
Test: NCI-60 one-dose screen, 48 h (100 = growth as untreated, 0 = no growth, -100 = all killed)
Conditions: 10 µM unless noted

Structure (SMILES) | growth
O=[N+]([O-])c1cccc(/C=C/c2ccccn2)c1 | 62.2%
COc1ccc(-c2nc3ccccn3c2/C=C/C(=O)c2cc(OC)c(OC)c(OC)c2)cc1 | 61.1%
COc1ccc(/C(C)=C(\c2ccc(Cl)cc2)c2ccc(OCCN3CCCCC3)cc2)cc1F | 25.2%
CCOc1cccnc1/C=N/NC(N)=S | 52.7%
CCCCCCCC/C=C/CCCCCCCC1=NCC[N+]1(CCO)CCO | 72%
O=C(Nc1ccccc1)c1sc(-c2cccc(C(F)(F)F)c2)cc1O | 98.2%
CCN(CC)S(=O)(=O)c1ccc(O)c(NC(=O)c2[nH]c(C)c(C(C)=O)c2CCc2ccc(Cl)cc2)c1 | 76.3%
COc1ccc(-c2nnc(SCC(=O)NC3=NN=C(c4ccccc4)CS3)o2)cc1 | 105%
N=C(N)c1ccc(-c2ccc(-c3ccc(Cl)cn3)s2)cc1 | -61.5% (active)
C[C@@H]1C(=O)N(C[C@H](Cc2ccccc2)N(Cc2ccccc2)Cc2ccccc2)[C@]1(Cc1ccccc1)C(=O)OC(C)(C)C | 84.5%
COc1cccc(CCC2CCCN(c3cc(C)nc(N)n3)C2)c1 (stereo not drawn) | 39.4%
Cc1[nH]c(-c2nc3ccccc3[nH]2)c(C)c1C(=O)N1CCOCC1 | 97.9%
CN(C)CCCCNc1ccc(NCCCCN(C)C)c2c1C(=O)c1c(O)ccc(O)c1C2=O | -86% (active)
COc1cc(C(=O)Nc2cc(O)c(CC=C(C)C)c(O)c2)cc2c1O[C@]1(C)CC[C@@H](O)C(C)(C)[C@H]1C2 | 7.4% (active)
CCN(CC)CCNc1ccc(C)c2sc3cc(C)ccc3c(=O)c12 | 66.4%
O=[N+]([O-])c1ccc(-c2cc3c(Nc4ccc(Cl)c(C(F)(F)F)c4)ncnc3s2)cc1 | 19.2%
Nc1nc(Nc2ccc(Cl)cc2)nn1S(=O)(=O)c1ccc(-c2ccc(F)cc2)cc1 | 82.9%
Cn1ccc(Cc2cnc(N)s2)n1 | 100%
CCCCN1CCN(c2ccc3nc(-c4ccc5nc(-c6cc(OC)c(OC)c(OC)c6)[nH]c5c4)[nH]c3c2)CC1 | 100%
CCCCNC(=O)c1cc(NCc2cc(O)ccc2O)ccc1O | 96.4%

Structure (SMILES) | growth
C=CCN1C(=O)[C@]2(SC1=S)[C@H](c1cccc(Cl)c1)CN(C)[C@]21C(=O)NC2C=CC(Cl)=C[C@H]21 (stereo partly drawn) | 78.2%
CC(C)(C)c1ccc(C(=O)Nc2sc3c(c2C(N)=O)CCC(=O)C3)cc1 | 17.1%
CCOC(=O)c1cnn2c(-c3ccc(Cl)cc3)nc(NCc3ccccc3)nc12 | 83.9%
CN(C)CN1CCN(c2ccc3nc(-c4ccc5nc(-c6ccc(C(F)(F)F)cc6)[nH]c5c4)[nH]c3c2)CC1 | 84.7%
CCc1c(C(=O)N[C@@H]2c3cc(Cl)ccc3CC[C@@H]2O)[nH]c(C)c1C(C)=O | 95.4%
c1ccc(-c2oc3ccccc3c2-c2ccccc2)cc1 | 111%
O=C(c1ccccc1)c1ccc(Cl)c([N+](=O)[O-])c1 | 88.4%
N=C(N)c1ccc(-c2ccc(-c3ccc(Cl)c(Cl)c3)o2)nc1 | 77.8%
CCOC(=O)c1ccc(NC(=O)CCCN(CC)CC)cc1 | 102%
C=C1C(=O)O[C@H]2[C@H]1CC/C(COC(=O)/C=C\C(=O)NCc1ccc(Cn3c(=O)sn(-c4ccc(C#N)cc4)c3=O)cc1)=C\CC[C@@]1(C)O[C@@H]21 | -79.1% (active)
C[C@@H]1CC[C@@H]2[C@@H]1[C@H](OC(=O)/C=C/c1ccccc1)[C@]1(CCCOCCOCCOCCOC(=O)CCCC[C@@H]3SC[C@@H]4NC(=O)N[C@@H]43)C[C@@H](OC(=O)CO)[C@@]2(C)O1 | 104%
CC(C)c1ccc(NC(=O)Cc2ccc(Nc3ncnc4cc(-c5cnn(CCN(C)C)c5)ccc34)cc2)cc1 | -79.6% [30 µM] (active)
CN(C)c1ccc(-c2cc(-c3ccc(Nc4nc(Nc5ccccc5)nc(Nc5ccc(Cl)cc5)n4)cc3)nc(N)n2)cc1 | -8.31% (active)
O=C1Nc2ccccc2/C1=N/N=C/c1c[nH]c2ccccc12 | 101%
CC(=O)Nc1nccs1 | 102%
CCCCC1COc2cccc3c(SCC(=O)N(C)c4cccc(Cl)c4)cc[n+]1c23 (stereo not drawn) | 104%
Cl.Fc1c[c-]c(-c2ccccn2)c(F)c1.[Pt].c1ccc(P(c2ccccc2)C([PH+](c2ccccc2)c2ccccc2)[PH+](c2ccccc2)c2ccccc2)cc1 | 24.6%
COc1cc2nc(Nc3ccc(F)cc3)nc(N)c2cc1OC | 113%
N#Cc1c(N)n2c(nc1=Nc1ccc([N+](=O)[O-])cc1)sc1cc(Cl)ccc12 | 144%

System: KM12 colon
Test: as above
Conditions: 10 µM unless noted

Structure (SMILES) | growth
O=[N+]([O-])c1cccc(/C=C/c2ccccn2)c1 | 65.9%
COc1ccc(-c2nc3ccccn3c2/C=C/C(=O)c2cc(OC)c(OC)c(OC)c2)cc1 | 46.3%
COc1ccc(/C(C)=C(\c2ccc(Cl)cc2)c2ccc(OCCN3CCCCC3)cc2)cc1F | 18.7%
CCOc1cccnc1/C=N/NC(N)=S | 36.2%
CCCCCCCC/C=C/CCCCCCCC1=NCC[N+]1(CCO)CCO | 40.4%
O=C(Nc1ccccc1)c1sc(-c2cccc(C(F)(F)F)c2)cc1O | 92.3%
CCN(CC)S(=O)(=O)c1ccc(O)c(NC(=O)c2[nH]c(C)c(C(C)=O)c2CCc2ccc(Cl)cc2)c1 | 29.8%
COc1ccc(-c2nnc(SCC(=O)NC3=NN=C(c4ccccc4)CS3)o2)cc1 | 102%
N=C(N)c1ccc(-c2ccc(-c3ccc(Cl)cn3)s2)cc1 | 1.88% (active)
C[C@@H]1C(=O)N(C[C@H](Cc2ccccc2)N(Cc2ccccc2)Cc2ccccc2)[C@]1(Cc1ccccc1)C(=O)OC(C)(C)C | 62.4%
COc1cccc(CCC2CCCN(c3cc(C)nc(N)n3)C2)c1 (stereo not drawn) | 20.5%
Cc1[nH]c(-c2nc3ccccc3[nH]2)c(C)c1C(=O)N1CCOCC1 | 105%
CN(C)CCCCNc1ccc(NCCCCN(C)C)c2c1C(=O)c1c(O)ccc(O)c1C2=O | -89.3% (active)
COc1cc(C(=O)Nc2cc(O)c(CC=C(C)C)c(O)c2)cc2c1O[C@]1(C)CC[C@@H](O)C(C)(C)[C@H]1C2 | 18.2%
CCN(CC)CCNc1ccc(C)c2sc3cc(C)ccc3c(=O)c12 | 60.1%
O=[N+]([O-])c1ccc(-c2cc3c(Nc4ccc(Cl)c(C(F)(F)F)c4)ncnc3s2)cc1 | 10.9%
Nc1nc(Nc2ccc(Cl)cc2)nn1S(=O)(=O)c1ccc(-c2ccc(F)cc2)cc1 | 61.2%
Cn1ccc(Cc2cnc(N)s2)n1 | 103%
CCCCN1CCN(c2ccc3nc(-c4ccc5nc(-c6cc(OC)c(OC)c(OC)c6)[nH]c5c4)[nH]c3c2)CC1 | 59.3%
CCCCNC(=O)c1cc(NCc2cc(O)ccc2O)ccc1O | 78.4%

Structure (SMILES) | growth
C=CCN1C(=O)[C@]2(SC1=S)[C@H](c1cccc(Cl)c1)CN(C)[C@]21C(=O)NC2C=CC(Cl)=C[C@H]21 (stereo partly drawn) | 64.1%
CC(C)(C)c1ccc(C(=O)Nc2sc3c(c2C(N)=O)CCC(=O)C3)cc1 | -55.6% (active)
CCOC(=O)c1cnn2c(-c3ccc(Cl)cc3)nc(NCc3ccccc3)nc12 | 54%
CN(C)CN1CCN(c2ccc3nc(-c4ccc5nc(-c6ccc(C(F)(F)F)cc6)[nH]c5c4)[nH]c3c2)CC1 | 26.5%
CCc1c(C(=O)N[C@@H]2c3cc(Cl)ccc3CC[C@@H]2O)[nH]c(C)c1C(C)=O | 71.6%
c1ccc(-c2oc3ccccc3c2-c2ccccc2)cc1 | 104%
O=C(c1ccccc1)c1ccc(Cl)c([N+](=O)[O-])c1 | 106%
N=C(N)c1ccc(-c2ccc(-c3ccc(Cl)c(Cl)c3)o2)nc1 | -15% (active)
CCOC(=O)c1ccc(NC(=O)CCCN(CC)CC)cc1 | 104%
C=C1C(=O)O[C@H]2[C@H]1CC/C(COC(=O)/C=C\C(=O)NCc1ccc(Cn3c(=O)sn(-c4ccc(C#N)cc4)c3=O)cc1)=C\CC[C@@]1(C)O[C@@H]21 | -71.7% (active)
C[C@@H]1CC[C@@H]2[C@@H]1[C@H](OC(=O)/C=C/c1ccccc1)[C@]1(CCCOCCOCCOCCOC(=O)CCCC[C@@H]3SC[C@@H]4NC(=O)N[C@@H]43)C[C@@H](OC(=O)CO)[C@@]2(C)O1 | 102%
CC(C)c1ccc(NC(=O)Cc2ccc(Nc3ncnc4cc(-c5cnn(CCN(C)C)c5)ccc34)cc2)cc1 | -86.4% [30 µM] (active)
CN(C)c1ccc(-c2cc(-c3ccc(Nc4nc(Nc5ccccc5)nc(Nc5ccc(Cl)cc5)n4)cc3)nc(N)n2)cc1 | 36.6%
O=C1Nc2ccccc2/C1=N/N=C/c1c[nH]c2ccccc12 | 28.5%
CC(=O)Nc1nccs1 | 96%
CCCCC1COc2cccc3c(SCC(=O)N(C)c4cccc(Cl)c4)cc[n+]1c23 (stereo not drawn) | 103%
Cl.Fc1c[c-]c(-c2ccccn2)c(F)c1.[Pt].c1ccc(P(c2ccccc2)C([PH+](c2ccccc2)c2ccccc2)[PH+](c2ccccc2)c2ccccc2)cc1 | 11.4%
COc1cc2nc(Nc3ccc(F)cc3)nc(N)c2cc1OC | 94.7%
N#Cc1c(N)n2c(nc1=Nc1ccc([N+](=O)[O-])cc1)sc1cc(Cl)ccc12 | 97.2%
